The panel holds about 79,000 compounds, 15% with a hit somewhere; the sample as a whole holds those more often. Active and inactive are the calls of the source. No stated cut-off is given here; in the data, active means growth inhibition above about 70%; inactive means the rest.
Columns and labels:
[1] = NCI Yeast Anticancer Drug Screen. Data for the rad52 strain (AID 147);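 further: 0% = growth of vehicle-treated control cultures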; details: S. cerevisiae rad52 mutant growth inhibition, hits give high values
Procedure, shortened: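 Here a repair-compromised yeast strain receives each compound; its growth is then quantified and normalised to vehicle-only controls.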

[2] = NCI Yeast Anticancer Drug Screen. Data for the wt1 strain (AID 149);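 further: 0% = growth of vehicle-treated wt1 cultures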; details: S. cerevisiae wt1 strain (SPY 50644) growth inhibition, hits give high values
Procedure, shortened: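 Using yeast strain wt1, compound-induced growth inhibition was determined against vehicle-treated cultures.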

[3] = NCI Yeast Anticancer Drug Screen. Data for the rad50EPP+ strain (AID 151);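 further: 0% = growth of vehicle-treated control cultures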; details: S. cerevisiae rad50 mutant strain, hits give high values
Procedure, shortened: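 Read-out is yeast growth inhibition relative to vehicle; cells used were the rad50EPP+ strain.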

[4] = NCI Yeast Anticancer Drug Screen. Data for the mgt1 strain (AID 153); details: S. cerevisiae mgt1 mutant growth inhibition, hits give high values
Procedure, shortened: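 Measured: inhibition of mgt1 yeast growth by compound, normalized to vehicle-treated cultures.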

[5] = NCI Yeast Anticancer Drug Screen. Data for the rad50 strain (AID 155);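 further: 0% = growth of vehicle-only cultures of the same strain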; details: S. cerevisiae rad50 strain growth inhibition, hits give high values
Procedure, shortened: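 Relative growth inhibition (compound vs vehicle) was measured in yeast with a defined repair-gene alteration.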

[6] = NCI Yeast Anticancer Drug Screen. Data for the mec2-1 strain (AID 157); details: S. cerevisiae mec2-1 strain, hits give high values
Procedure, shortened: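 Using mec2-1 yeast: add compound, measure growth, express inhibition versus vehicle-treated cultures.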

[7] = NCI Yeast Anticancer Drug Screen. Data for the rad14 strain (AID 159);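 further: 0% = growth of vehicle-treated control cultures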; details: S. cerevisiae rad14 strain growth inhibition, hits give high values
Procedure, shortened: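 Screen for anticancer potential: a yeast strain altered in DNA damage repair is grown with compound, and reduced growth is quantified against vehicle controls.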

[8] = NCI Yeast Anticancer Drug Screen. Data for the sgs1 mgt1 strain (AID 161);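 further: 0% = growth of cultures given vehicle only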; details: S. cerevisiae sgs1 mgt1 strain, hits give high values
Procedure, shortened: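 This yeast growth screen uses a strain with defined DNA-repair lesions; compound-treated growth is compared with vehicle-treated growth.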

[9] = NCI Yeast Anticancer Drug Screen. Data for the CLN2oe strain (AID 163);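 further: 0% = growth of vehicle-only control cultures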; details: S. cerevisiae CLN2oe strain, hits give high values
Procedure, shortened: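 Whole-cell yeast growth assay. A strain engineered for altered cell-cycle control received compound, and inhibition relative to vehicle-treated cultures was recorded.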

[10] = NCI Yeast Anticancer Drug Screen. Data for the cln2 rad14 strain (AID 165);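 further: 0% = growth equal to vehicle treated cultures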; details: S. cerevisiae cln2 rad14 strain, hits give high values
Procedure, shortened: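 Yeast strain cln2 rad14, bearing defects in cell cycle control and DNA repair, serves as the test system; values reflect growth inhibition compared with vehicle.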

[11] = NCI Yeast Anticancer Drug Screen. Data for the bub3 strain (AID 167); details: S. cerevisiae bub3 mutant strain, hits give high values
Procedure, shortened: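 Screening used yeast with an engineered genetic alteration affecting cell cycle control. Compound-exposed cultures were compared with vehicle cultures, and reduced growth was taken as inhibition.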

[12] = NCI Yeast Anticancer Drug Screen. Data for the wt2 strain (AID 169);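 further: 0% = growth of vehicle-treated yeast cultures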; details: S. cerevisiae wt2 strain growth inhibition, hits give high values
Procedure, shortened: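 Treated yeast vs. vehicle-treated yeast: growth inhibition determined.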

[13] = NCI Yeast Anticancer Drug Screen. Data for the mlh1 strain (AID 171);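 further: 0% = growth of vehicle-treated control cultures of the same strain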; details: S. cerevisiae mlh1 strain growth inhibition, hits give high values
Procedure, shortened: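 A yeast strain with a defined genetic lesion serves as the test organism. Cultures receive compound or vehicle, and growth is measured.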

[14] = NCI Yeast Anticancer Drug Screen. Data for the mlh1 rad18 strain (AID 175); details: S. cerevisiae mlh1 rad18 strain growth inhibition, hits give high values
Procedure, shortened: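 Steps: expose repair-defective yeast to compound; measure growth; express inhibition against vehicle-treated controls.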

[15] = NCI Yeast Anticancer Drug Screen. Data for the rad18 strain (AID 177); details: S. cerevisiae rad18 mutant growth inhibition, hits give high values
Procedure, shortened: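 Measured value is growth inhibition of a yeast strain bearing a DNA repair alteration, referenced to vehicle-treated cells.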

[16] = at 5.0 µM (retest, dose inferred, filed as 0.5)
[17] = at 50.0 µM (retest, dose inferred, filed as 5.0)

Measured: growth inhibition

COc1cc(C(=O)C=O)cc(OC)c1OC
active: [1]; at 100.0 µM 86% | [4]; at 100.0 µM 94% | [5]; at 100.0 µM 91% | [6]; at 100.0 µM 90% | [7]; at 100.0 µM 95% | [8]; at 50.0 µM 73% | [9]; at 100.0 µM 85% | [11]; at 100.0 µM 87% | [12]; at 100.0 µM 88% | [13]; at 100.0 µM 88% | [15]; at 100.0 µM 91%
inactive: [1]; at 1.2 µM 1% | [1]; at 3.7 µM 3% | [1]; at 11.0 µM 1% | [1]; at 33.0 µM 0% | [2]; at 1.2 µM -3% | [2]; at 3.7 µM -4% | [2]; at 11.0 µM -7% | [2]; at 33.0 µM -5% | [2]; at 100.0 µM 61% | [3]; at 1.2 µM 1% | [3]; at 3.7 µM 5% | [3]; at 11.0 µM 6% | [3]; at 33.0 µM 16% | [3]; at 100.0 µM 58% | [4]; at 1.2 µM 1% | [4]; at 3.7 µM -3% | [4]; at 11.0 µM -4% | [4]; at 33.0 µM 14% | [5]; at 1.2 µM 0% | [5]; at 3.7 µM -5% | [5]; [16] -156% | [5]; at 11.0 µM 9% | [5]; at 33.0 µM 19% | [5]; [17] 44% | [5]; at 50.0 µM 44.3% | [6]; at 1.2 µM 1% | [6]; at 3.7 µM -1% | [6]; [16] -53% | [6]; at 11.0 µM 6% | [6]; at 33.0 µM -4% | [6]; [17] 3% | [6]; at 50.0 µM 57% | [7]; at 1.2 µM -3% | [7]; at 3.7 µM -7% | [7]; at 11.0 µM -5% | [7]; at 33.0 µM 9% | [8]; [16] -67% | [8]; [17] 60% | [9]; at 1.2 µM 0% | [9]; at 3.7 µM -5% | [9]; at 11.0 µM -7% | [9]; at 33.0 µM 6% | [10]; [16] -65% | [10]; [17] 8% | [10]; at 50.0 µM 37.5% | [11]; at 1.2 µM -6% | [11]; at 3.7 µM -6% | [11]; [16] -66% | [11]; at 11.0 µM -8% | [11]; at 33.0 µM -8% | [11]; [17] 33% | [11]; at 50.0 µM 31.9% | [12]; at 1.2 µM 2% | [12]; at 3.7 µM 1% | [12]; at 11.0 µM 0% | [12]; at 33.0 µM 0% | [13]; at 1.2 µM 9% | [13]; at 3.7 µM -3% | [13]; at 11.0 µM -6% | [13]; at 33.0 µM -8% | [14]; [16] -129% | [14]; [17] 52% | [14]; at 50.0 µM 67.4% | [15]; at 1.2 µM 0% | [15]; at 3.7 µM -2% | [15]; at 11.0 µM -2% | [15]; at 33.0 µM 5%

From PubChem BioAssay (NCI)
